According to the supplement of paper PMC9135407:
Structures can show the parent of a compound that is named as a salt. Out of some 5,800 compounds screened, about 620 (11%) showed activity. The sample holds actives, similar compounds and a random draw of the others, so the mix is not that of the screen. Unmarked numbers belong to inactive results.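 Rule for the calls: active = score above a cut-off or among the top three wells of a plate; in these data no inactive exceeds 0.85.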

Test system: primary human hepatic stellate cells (donor 1)
Assay: scaled lipid accumulation score (0 = DMSO-like, 1 = nortriptyline-like); higher = stronger HSC inactivation (lipid re-accumulation), active = hit call of the paper
Conditions: 48 h
[1] = library stock concentration: 2 mM
[2] = library stock concentration: 3.33 mM
[3] = library stock concentration: 1 mM
[4] = library stock concentration: 10 mM
[5] = library stock concentration: 80 uM
[6] = library stock concentration: 400 uM

SMILES: C[C@@H](O)[C@@H]1NC(=O)[C@H](CCCCN)NC(=O)[C@@H](Cc2c[nH]c3ccccc23)NC(=O)[C@H](Cc2ccccc2)NC(=O)[C@@H](NC(=O)[C@H](N)Cc2ccccc2)CSSC[C@@H](C(=O)N[C@H](CO)[C@@H](C)O)NC1=O [Octreotide]
- scaled lipid accumulation score [1]: 0.006

SMILES: CC(=O)O/N=C1/C(c2c(O)[nH]c3cc(Br)ccc23)=Nc2ccccc21 [GSK-3 Inhibitor X]
- scaled lipid accumulation score [2]: ≤ 0

SMILES: O=C1C[C@@H]2[C@@H](CC[C@@H](O)CCc3ccccc3)[C@H](O)C[C@@H]2O1 [Latanoprost Lactone Diol]
- scaled lipid accumulation score [3]: 0.003

SMILES: O=C(CCCCCCCCCCCCC1CCCC1)Nc1ccc(S(=O)(=O)c2ccc(NC(=O)CCCCCCCCCCCCC3CCCC3)cc2)cc1 [Chaulmosulfone]
- scaled lipid accumulation score [4]: ≤ -0.027

SMILES: Cc1cc2c(F)c(Oc3ncnn4cc(OC[C@@H](C)O)c(C)c34)ccc2[nH]1
- scaled lipid accumulation score [2]: 0.023
- scaled lipid accumulation score [4]: ≤ 0

SMILES: Cc1cc2c(F)c(Oc3ncnn4cc(OC[C@@H](C)OC(=O)[C@H](C)N)c(C)c34)ccc2[nH]1
- scaled lipid accumulation score [2]: ≤ 0
- scaled lipid accumulation score [4]: ≤ 0

SMILES: COc1cc2c(Oc3ccc4[nH]c(C)cc4c3F)ncnc2cc1OCCCN1CCCC1 [Cediranib] [listing 1 of 2 here]
- scaled lipid accumulation score [1]: 1.06 (active)

SMILES: Cc1cc2c(F)c(Oc3ncnn4cc(OC[C@@H](C)O)c(C)c34)ccc2[nH]1 [Brivanib]
- scaled lipid accumulation score [5]: ≤ -0.009
- scaled lipid accumulation score [6]: ≤ -0.009
- scaled lipid accumulation score [1]: ≤ -0.009
- scaled lipid accumulation score [4]: ≤ -0.009

SMILES: COc1cc2c(Oc3ccc4[nH]c(C)cc4c3F)ncnc2cc1OCCCN1CCCC1 [Cediranib (AZD2171)] [listing 1 of 2 here]
- scaled lipid accumulation score [2]: 1.1 (active)

SMILES: COc1cc2c(Oc3ccc4[nH]c(C)cc4c3F)ncnc2cc1OCCCN1CCCC1 [Cediranib] [listing 2 of 2 here]
- scaled lipid accumulation score [5]: 0.077
- scaled lipid accumulation score [6]: 0.464
- scaled lipid accumulation score [4]: 0.693

SMILES: COc1cc2c(Oc3ccc4[nH]c(C)cc4c3F)ncnc2cc1OCCCN1CCCC1 [Cediranib (AZD2171)] [listing 2 of 2 here]
- scaled lipid accumulation score [4]: 0.678

SMILES: CCCCCCCC/C=C\CCCCCC(=O)O [cis-7-Hexadecenoic Acid]
- scaled lipid accumulation score [3]: ≤ 0

SMILES: COC(=O)C(C)(N)Cc1ccc(O)cc1 (racemic) [alpha-Methyl-DL-tyrosine methyl ester hydrochloride]
- scaled lipid accumulation score [4]: ≤ -0.019

SMILES: CN1CCC(CNc2ccc3ncc(-c4cccc(OC(F)(F)F)c4)n3n2)CC1 [listing 1 of 2 here]
- scaled lipid accumulation score [1]: 1.4 (active)

SMILES: CN1CCC(CNc2ccc3ncc(-c4cccc(OC(F)(F)F)c4)n3n2)CC1 [listing 2 of 2 here]
- scaled lipid accumulation score [5]: 0.117
- scaled lipid accumulation score [6]: 0.23
- scaled lipid accumulation score [4]: 0.47

SMILES: CN1CCC(CNc2ccc3ncc(-c4cccc(OC(F)(F)F)c4)n3n2)CC1 [SGI-1776 free base]
- scaled lipid accumulation score [2]: 0.774
- scaled lipid accumulation score [4]: 0.181

SMILES: CCCCC/C=C\C/C=C\C/C=C\C/C=C\CCCC(=O)NC[C@]1(C)CCC[C@]2(C)c3ccc(C(C)C)cc3CC[C@@H]12 [Arachidonic Acid Leelamide]
- scaled lipid accumulation score [3]: 0.002

SMILES: CCCCCCCCCCCCCCCC(=O)NC(CO)CO [Palmitoyl Serinol]
- scaled lipid accumulation score [3]: 0.026

SMILES: O=C(Nc1ccncc1)Nc1c(Cl)cc(Cl)cc1Cl [Rho Kinase Inhibitor II]
- scaled lipid accumulation score [2]: ≤ 0

SMILES: Cc1cc(C)c(Nc2ccnc(Nc3ccc(C#N)cc3)n2)c(C)c1 [Dapivirine (TMC120)] [listing 1 of 2 here]
- scaled lipid accumulation score [4]: 1.08 (active)

SMILES: Cc1cc(C)c(Nc2ccnc(Nc3ccc(C#N)cc3)n2)c(C)c1 [Dapivirine (TMC120)] [listing 2 of 2 here]
- scaled lipid accumulation score [2]: 0.243

SMILES: Cc1cc(/C=C/C#N)cc(C)c1Nc1ccnc(Nc2ccc(C#N)cc2)n1 [Rilpivirine]
- scaled lipid accumulation score [2]: ≤ -0.009
- scaled lipid accumulation score [4]: ≤ 0

SMILES: Cc1ccccc1-c1cccc(N2CCC(N3CCN(C)C(C)C3)CC2)c1 (stereo unspecified)
- scaled lipid accumulation score [4]: 1.05 (active)

SMILES: O=C(O)CCC/C=C\C[C@@H]1[C@@H](/C=C/[C@H](O)CCc2ccccc2)[C@H](O)C[C@@H]1O [15(R)-17-phenyl trinor Prostaglandin F2.alpha.]
- scaled lipid accumulation score [3]: ≤ 0

SMILES: CN(Cc1ccccc1)C(=O)[C@H](Cc1ccc2ccccc2c1)NC(=O)[C@@H]1C[C@@H](O)CN1C(=O)c1cn(C)c2ccccc12
- scaled lipid accumulation score [4]: 0.019

SMILES: CN(Cc1ccccc1)C(=O)[C@H](Cc1ccc2ccccc2c1)NC(=O)[C@@H]1CCCN1C(=O)Nc1ccccc1[N+](=O)[O-]
- scaled lipid accumulation score [4]: 0.005

SMILES: CNC(=O)[C@@H](Cc1ccccc1)N(C)C(=O)[C@@H](Cc1ccc2ccccc2c1)N(C)C(=O)/C=C/CC(C)(C)N.CNC(=O)[C@@H](Cc1ccccc1)N(C)C(=O)[C@@H](Cc1ccc2ccccc2c1)N(C)C(=O)/C=C/CC(C)(C)N.O=C(O)/C=C/C(=O)O [Tabimorelin]
- scaled lipid accumulation score [4]: 1.3 (active)

SMILES: CCCCCCCCCCCCC/C=C/[C@@H](O)[C@H](CO)NC(=O)CCCCCCCCCCCCCCC [C16 Ceramide]
- scaled lipid accumulation score [3]: ≤ -0.021

SMILES: C[n+]1cc2c3c(ccc2c2ccc4cc5c(cc4c21)OCO5)OCO3 [Sanguinarine]
- scaled lipid accumulation score: 0.869 (active)

SMILES: COc1ccc2cc3[n+](cc2c1OC)CCc1cc2c(cc1-3)OCO2 [Berberine chloride]
- scaled lipid accumulation score: ≤ 0
- scaled lipid accumulation score [4]: ≤ 0

SMILES: COc1ccc2cc3[n+](cc2c1OC)CCc1cc2c(cc1-3)OCO2 [Berberine HCl]
- scaled lipid accumulation score [2]: ≤ 0
- scaled lipid accumulation score [4]: ≤ 0

SMILES: C[n+]1cc2c3c(ccc2c2ccc4cc5c(cc4c21)OCO5)OCO3 [Sanguinarine chloride]
- scaled lipid accumulation score [4]: 0.196

SMILES: C[n+]1cc2c3c(ccc2c2ccc4cc5c(cc4c21)OCO5)OCO3 [Sanguinarine sulfate]
- scaled lipid accumulation score (library stock concentration: 4.7 mM): 0.693
- scaled lipid accumulation score [4]: 0.287

SMILES: CC#CCC(C)C(=O)/C=C/[C@@H]1[C@H]2C/C(=C/CCCC(=O)O)C[C@H]2C[C@H]1O (stereo partly specified) [15-keto Iloprost]
- scaled lipid accumulation score [3]: ≤ 0

SMILES: CC(C)OC(=O)CCC/C=C\C[C@@H]1[C@@H](/C=C/C(=O)COc2cccc(C(F)(F)F)c2)[C@H](O)C[C@@H]1O [15-keto Fluprostenol isopropyl ester]
- scaled lipid accumulation score [3]: ≤ 0

SMILES: CC1CC2C3CCC4=CC(=O)C=CC4(C)C3(F)C(O)CC2(C)C1C(=O)CO (stereo unspecified)
- scaled lipid accumulation score [4]: ≤ 0

SMILES: COc1cc2ncnc(Nc3ccc(F)c(Cl)c3)c2cc1NC(=O)C=CCN1CCCCC1 [listing 1 of 2 here]
- scaled lipid accumulation score [1]: 0.903 (active)
- scaled lipid accumulation score [4]: 1.47 (active)

SMILES: CNC(=O)CN1CCC(Oc2cc3c(Nc4cccc(Cl)c4F)ncnc3cc2OC)CC1 [AZD8931 (Sapitinib)]
- scaled lipid accumulation score [2]: 0.28
- scaled lipid accumulation score [4]: 0.713

SMILES: COc1cc2ncnc(Nc3ccc(F)c(Cl)c3)c2cc1NC(=O)/C=C/CN1CCCCC1
- scaled lipid accumulation score [5]: ≤ -0.016
- scaled lipid accumulation score [6]: 0.274
- scaled lipid accumulation score [4]: 0.219

SMILES: COc1cc2ncnc(Nc3ccc(F)c(Cl)c3)c2cc1NC(=O)C=CCN1CCCCC1 [listing 2 of 2 here]
- scaled lipid accumulation score [2]: 1.08 (active)

SMILES: O=C1/C(=C/c2cccs2)CCC/C1=C\c1cccs1
- scaled lipid accumulation score [4]: ≤ 0

SMILES: CC(=O)N1CCN(c2ccc(OCC3COC(Cn4ccnc4)(c4ccc(Cl)cc4Cl)O3)cc2)CC1 (stereo unspecified)
- scaled lipid accumulation score [4]: 0.048

SMILES: CC(=O)N1CCN(c2ccc(OCC3COC(Cn4ccnc4)(c4ccc(Cl)cc4Cl)O3)cc2)CC1 (stereo unspecified) [Ketoconazole]
- scaled lipid accumulation score: 0.131
- scaled lipid accumulation score [2]: 0.086

SMILES: CC(=O)Oc1c(C)c(C)c2c(c1C)CCC(C)(CCCC(C)CCCC(C)CCCC(C)C)O2 (stereo not drawn) [Alpha-tochopheryl acetate]
- scaled lipid accumulation score [4]: 0.117

SMILES: O=C1NC(=O)c2c1c1c3ccccc3[nH]c1n1cncc21 [Isogranulatimide]
- scaled lipid accumulation score [2]: ≤ 0

SMILES: CCCCC[C@H](O)/C=C/[C@@H]1[C@@H](C/C=C\CCCC(=O)OC(C)C)[C@@H](O)C[C@H]1O [Prostaglandin F2.alpha. isopropyl ester]
- scaled lipid accumulation score [3]: ≤ 0

SMILES: O=C(O)CC/C=C\C[C@H]1CO[C@@H](c2ccccc2Cl)O[C@H]1c1ccccc1O
- scaled lipid accumulation score [4]: ≤ 0

SMILES: C=C1/C(=C\C=C2/CCC[C@]3(C)[C@@H]([C@H](C)CCCC(C)C)CC[C@@H]23)C[C@@H](O)C[C@@H]1O [Alfacalcidol]
- scaled lipid accumulation score [2]: ≤ 0
- scaled lipid accumulation score (library stock concentration: 5 mM): ≤ -0.006

SMILES: C=C1/C(=C\C=C2/CCC[C@]3(C)[C@@H]([C@H](C)CCCC(C)(C)O)CC[C@@H]23)C[C@@H](O)C[C@@H]1O
- scaled lipid accumulation score [4]: ≤ 0

SMILES: C=C1/C(=C\C=C2/CCC[C@]3(C)[C@@H]([C@H](C)CCCC(C)(C)O)CC[C@@H]23)C[C@@H](O)C[C@@H]1O [1?,25-Dihydroxyvitamin D3]
- scaled lipid accumulation score [3]: 0.004

SMILES: C=C1/C(=C\C=C2/CCC[C@]3(C)[C@@H]([C@H](C)CCCC(C)(C)O)CC[C@@H]23)C[C@@H](O)C[C@@H]1O [Calcitriol]
- scaled lipid accumulation score [2]: ≤ 0
- scaled lipid accumulation score (library stock concentration: 4.8 mM): 0.018
- scaled lipid accumulation score [4]: ≤ 0

SMILES: C=C1C(=CC=C2CCC[C@]3(C)[C@@H]([C@H](C)CCCC(C)C)CC[C@@H]23)C[C@@H](O)C[C@@H]1O [Alfacalcidol]
- scaled lipid accumulation score [4]: 1.03 (active)

SMILES: O=C(c1cc2cc(O)ccc2[nH]1)c1cc2cc(O)ccc2[nH]1 [Flt-3 Inhibitor II]
- scaled lipid accumulation score [2]: ≤ 0

SMILES: CC(=O)Nc1ccc(C(=O)Nc2ccccc2N)cc1 [CI994 (Tacedinaline)]
- scaled lipid accumulation score [2]: ≤ 0
- scaled lipid accumulation score [4]: 0.161

SMILES: Nc1ccccc1NC(=O)c1ccc(CNc2nccc(-c3cccnc3)n2)cc1 [Mocetinostat (MGCD0103)] [listing 1 of 2 here]
- scaled lipid accumulation score [2]: 0.974 (active)

SMILES: Nc1ccccc1NC(=O)c1ccc(CNC(=O)OCc2cccnc2)cc1 [Entinostat (MS-275)]
- scaled lipid accumulation score [2]: 0.152
- scaled lipid accumulation score [4]: 0.418

SMILES: O=C(Nc1ccc(Cl)cc1)c1ccccc1NCc1ccncc1 [VEGF Receptor Tyrosine Kinase Inhibitor II]
- scaled lipid accumulation score [2]: ≤ 0

SMILES: Nc1ccccc1NC(=O)c1ccc(CNc2nccc(-c3cccnc3)n2)cc1 [Mocetinostat] [listing 1 of 2 here]
- scaled lipid accumulation score [1]: 0.728 (active)
- scaled lipid accumulation score [4]: 0.648 (active)

SMILES: Nc1ccccc1NC(=O)c1ccc(CNc2nccc(-c3cccnc3)n2)cc1 [Mocetinostat (MGCD0103)] [listing 2 of 2 here]
- scaled lipid accumulation score [4]: 0.769

SMILES: Nc1ccccc1NC(=O)c1ccc(CNC(=O)OCc2cccnc2)cc1
- scaled lipid accumulation score [5]: ≤ 0
- scaled lipid accumulation score [6]: ≤ 0
- scaled lipid accumulation score [3]: 0.014
- scaled lipid accumulation score [1]: ≤ 0
- scaled lipid accumulation score [4]: 0.628

SMILES: Nc1ccccc1NC(=O)c1ccc(CNc2nccc(-c3cccnc3)n2)cc1 [Mocetinostat] [listing 2 of 2 here]
- scaled lipid accumulation score [5]: ≤ 0
- scaled lipid accumulation score [6]: ≤ 0
